# PubChem BioAssay
# Active and inactive are the calls of the source.
# Experiments:
# [1] = binders of probe aFSTL3 on microarray, primary screen, stem cell growth factor project, biochemical, small-molecule microarray, fluorescence 635/667 (AID 1064); settings: higher = more signal;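 note: measures binding of the biotinylated anti-FSTL3 antibody to printed compounds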
# [2] = binders from COS7 lysate, DM2A8 probe, primary screen, torsin A project, cell lysate, small-molecule microarray, fluorescence 635/667 (AID 1065); settings: higher = more signal, COS7 lysate expressing mutant human TOR1A
# [3] = binders of probe aFGF2 on microarray, primary screen, stem cell growth factor project, biochemical, small-molecule microarray, fluorescence 635/667 (AID 1067); settings: higher = more signal;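 note: measures binding of biotinylated aFGF2 protein to printed compounds on slides; z-score merges feature fluorescence and signal-to-noise across triplicate slides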
# [4] = binders of probe aFGF10 on microarray, primary screen, stem cell growth factor project, biochemical, small-molecule microarray, fluorescence 635/667 (AID 1071); settings: higher = more signal;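 note: score merges 667 nm spot intensity and signal to noise from triplicate slides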
# [5] = target: Neurogenic locus notch homolog protein 2 (Homo sapiens) (UniProt Q04721); assay: Notch2 binders on small-molecule microarrays, primary screen, biochemical, small-molecule microarray, 635 nm fluorescence, stem cell growth factors (AID 1073); settings: Notch2 binding, higher = more signal
# [6] = target: Pro-neuregulin-1, membrane-bound isoform (Homo sapiens) (UniProt Q02297); assay: NRG1 binders on small-molecule microarrays, primary screen, psychiatric disease protein project, biochemical, small-molecule microarray, fluorescence 635/667 (AID 1075); settings: NRG1 binding, 635 nm fluorescence, higher = more signal;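 note: score combines 667 nm spot fluorescence with signal to noise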
# [7] = system: Neuregulin-1 EGF-like domain; assay: binders of neuregulin-1 EGF-like domain, primary screen, biochemical, small-molecule microarray, 635 nm fluorescence (AID 1081); settings: small-molecule microarray binding, higher = more signal;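 note: binding of the protein to compounds printed on small-molecule microarray slides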
# [8] = FRG1 promoter luciferase signal modulators, primary screen, FRG1 inhibition for FSHD, cell-based, C2C12 myotubes, firefly/Renilla luciferase, luminescence (AID 1084); settings: higher = more signal, called active from +8 up or from −8 down
# [9] = binders of probe aFST on microarray, primary screen, stem cell growth factor project, biochemical, small-molecule microarray, fluorescence 635/667 (AID 1086); settings: higher = more signal;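 note: score merges 667 nm fluorescence with signal-to-noise of each printed compound spot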
# [10] = binders of probe aHhip on microarray, primary screen, stem cell growth factor project, biochemical, small-molecule microarray, fluorescence 635/667 (AID 1087); settings: higher = more signal;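 note: score merges spot fluorescence at 667nm with spot signal to noise ratio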
# [11] = system: PRMT1 (protein arginine N-methyltransferase 1); assay: PRMT1 binders on small-molecule microarrays, primary screen, biochemical, small-molecule microarray, 635 nm fluorescence (AID 1088); settings: small-molecule microarray binding, higher = more signal;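 note: binding of Prmt1 protein to compounds spotted on small-molecule microarray slides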
# [12] = yeast growth modulation, basal conditions, primary screen, YJM789 clinical isolate, OD600, 24 h (AID 1089);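 note: growth of clinical yeast isolate S. cerevisiae YJM 789 seeded 1000 cells per well; test concentration not given here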; settings: S. cerevisiae YJM789 growth, higher = more signal, called active from +8 up or from −8 down
# [13] = fission yeast growth modulation, primary screen, strain 972, OD600, 24 h, no modulator (AID 1090);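 note: basal condition with compound alone and no growth modifier present; test concentration not given here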; settings: S. pombe 972 growth, higher = more signal, called active from +8 up or from −8 down
# [14] = S. cerevisiae growth modulation with rapamycin, primary screen, strain BY4716, OD600, 96 h (AID 1091); settings: higher = more signal, called active from +8 up or from −8 down; note: test concentration not given here
# [15] = target: Torsin-1A-interacting protein 2 (Homo sapiens) (UniProt Q8NFQ8); assay: LULL1 binders on small-molecule microarray, primary screen, cell lysate, human LULL1 lysate, 635/667 nm fluorescence (AID 1092); settings: hLULL1 lysate binding, 635 nm fluorescence, higher = more signal;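 note: probe is lysate of COS7 cells overexpressing human LULL1; score merges per-feature 667 nm fluorescence with signal-to-noise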
# [16] = E. coli growth modulation, two-sided OD650, primary screen, E. coli filamentation project, strain DRC41, 24 h (AID 1093); settings: OD650, 24 h, higher = more signal, called active from +8 up or from −8 down;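 note: MC1000 strain lacking acrAB efflux and sulA so SOS filamentation is blocked; test concentration not given here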
# [17] = small-molecule microarray binders of probe aLefty2, primary screen, biochemical, biotinylated probe, 635/667 nm fluorescence (AID 1094); settings: higher = more signal;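 note: score merges spot fluorescence near 667 nm with spot signal-to-noise ratio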
# [18] = system: Noggin (protein binding on small-molecule microarray); assay: Noggin binders on small-molecule microarray, primary screen, biochemical, 635/667 nm fluorescence (AID 1095); settings: 635 nm fluorescence, higher = more signal;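 note: score merges 667 nm feature fluorescence with signal to noise over triplicate slides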
# [19] = target: Neurogenic locus notch homolog protein 3 (Homo sapiens) (UniProt Q9UM47); assay: NOTCH3 binders on small-molecule microarray, primary screen, biochemical, 635/667 nm fluorescence (AID 1096); settings: NOTCH3 binding, 635 nm fluorescence, higher = more signal
# [20] = small-molecule microarray binders of probe aEGFR, primary screen, biochemical, biotinylated probe, 635/667 nm fluorescence (AID 1097); settings: higher = more signal;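 note: probe is a biotinylated anti-EGFR antibody binding compounds printed on slides; score combines fluorescence near 667 nm and signal to noise of each spot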
# Chain of Pro-neuregulin-1, membrane-bound isoform (Homo sapiens) (Q02297 whole entry, looked up, the tested form may be a part, canonical isoform): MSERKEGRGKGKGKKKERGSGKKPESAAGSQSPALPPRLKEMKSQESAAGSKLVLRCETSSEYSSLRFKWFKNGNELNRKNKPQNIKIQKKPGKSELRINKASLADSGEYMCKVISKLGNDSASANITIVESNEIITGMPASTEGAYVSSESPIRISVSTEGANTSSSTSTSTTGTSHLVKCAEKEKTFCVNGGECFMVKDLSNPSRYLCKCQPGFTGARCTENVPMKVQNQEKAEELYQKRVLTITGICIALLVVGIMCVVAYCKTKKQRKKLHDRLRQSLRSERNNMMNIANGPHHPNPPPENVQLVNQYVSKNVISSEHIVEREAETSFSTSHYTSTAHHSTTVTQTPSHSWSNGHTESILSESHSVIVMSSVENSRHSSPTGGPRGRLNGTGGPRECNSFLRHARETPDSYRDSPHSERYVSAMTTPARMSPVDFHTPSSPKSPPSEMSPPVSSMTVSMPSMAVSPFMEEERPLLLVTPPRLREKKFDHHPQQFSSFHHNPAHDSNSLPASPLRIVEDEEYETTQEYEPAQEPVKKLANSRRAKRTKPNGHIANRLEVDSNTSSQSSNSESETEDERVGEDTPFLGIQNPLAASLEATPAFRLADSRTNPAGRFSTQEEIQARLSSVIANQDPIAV
# Chain of Neurogenic locus notch homolog protein 2 (Homo sapiens) (Q04721 whole entry, looked up, canonical isoform): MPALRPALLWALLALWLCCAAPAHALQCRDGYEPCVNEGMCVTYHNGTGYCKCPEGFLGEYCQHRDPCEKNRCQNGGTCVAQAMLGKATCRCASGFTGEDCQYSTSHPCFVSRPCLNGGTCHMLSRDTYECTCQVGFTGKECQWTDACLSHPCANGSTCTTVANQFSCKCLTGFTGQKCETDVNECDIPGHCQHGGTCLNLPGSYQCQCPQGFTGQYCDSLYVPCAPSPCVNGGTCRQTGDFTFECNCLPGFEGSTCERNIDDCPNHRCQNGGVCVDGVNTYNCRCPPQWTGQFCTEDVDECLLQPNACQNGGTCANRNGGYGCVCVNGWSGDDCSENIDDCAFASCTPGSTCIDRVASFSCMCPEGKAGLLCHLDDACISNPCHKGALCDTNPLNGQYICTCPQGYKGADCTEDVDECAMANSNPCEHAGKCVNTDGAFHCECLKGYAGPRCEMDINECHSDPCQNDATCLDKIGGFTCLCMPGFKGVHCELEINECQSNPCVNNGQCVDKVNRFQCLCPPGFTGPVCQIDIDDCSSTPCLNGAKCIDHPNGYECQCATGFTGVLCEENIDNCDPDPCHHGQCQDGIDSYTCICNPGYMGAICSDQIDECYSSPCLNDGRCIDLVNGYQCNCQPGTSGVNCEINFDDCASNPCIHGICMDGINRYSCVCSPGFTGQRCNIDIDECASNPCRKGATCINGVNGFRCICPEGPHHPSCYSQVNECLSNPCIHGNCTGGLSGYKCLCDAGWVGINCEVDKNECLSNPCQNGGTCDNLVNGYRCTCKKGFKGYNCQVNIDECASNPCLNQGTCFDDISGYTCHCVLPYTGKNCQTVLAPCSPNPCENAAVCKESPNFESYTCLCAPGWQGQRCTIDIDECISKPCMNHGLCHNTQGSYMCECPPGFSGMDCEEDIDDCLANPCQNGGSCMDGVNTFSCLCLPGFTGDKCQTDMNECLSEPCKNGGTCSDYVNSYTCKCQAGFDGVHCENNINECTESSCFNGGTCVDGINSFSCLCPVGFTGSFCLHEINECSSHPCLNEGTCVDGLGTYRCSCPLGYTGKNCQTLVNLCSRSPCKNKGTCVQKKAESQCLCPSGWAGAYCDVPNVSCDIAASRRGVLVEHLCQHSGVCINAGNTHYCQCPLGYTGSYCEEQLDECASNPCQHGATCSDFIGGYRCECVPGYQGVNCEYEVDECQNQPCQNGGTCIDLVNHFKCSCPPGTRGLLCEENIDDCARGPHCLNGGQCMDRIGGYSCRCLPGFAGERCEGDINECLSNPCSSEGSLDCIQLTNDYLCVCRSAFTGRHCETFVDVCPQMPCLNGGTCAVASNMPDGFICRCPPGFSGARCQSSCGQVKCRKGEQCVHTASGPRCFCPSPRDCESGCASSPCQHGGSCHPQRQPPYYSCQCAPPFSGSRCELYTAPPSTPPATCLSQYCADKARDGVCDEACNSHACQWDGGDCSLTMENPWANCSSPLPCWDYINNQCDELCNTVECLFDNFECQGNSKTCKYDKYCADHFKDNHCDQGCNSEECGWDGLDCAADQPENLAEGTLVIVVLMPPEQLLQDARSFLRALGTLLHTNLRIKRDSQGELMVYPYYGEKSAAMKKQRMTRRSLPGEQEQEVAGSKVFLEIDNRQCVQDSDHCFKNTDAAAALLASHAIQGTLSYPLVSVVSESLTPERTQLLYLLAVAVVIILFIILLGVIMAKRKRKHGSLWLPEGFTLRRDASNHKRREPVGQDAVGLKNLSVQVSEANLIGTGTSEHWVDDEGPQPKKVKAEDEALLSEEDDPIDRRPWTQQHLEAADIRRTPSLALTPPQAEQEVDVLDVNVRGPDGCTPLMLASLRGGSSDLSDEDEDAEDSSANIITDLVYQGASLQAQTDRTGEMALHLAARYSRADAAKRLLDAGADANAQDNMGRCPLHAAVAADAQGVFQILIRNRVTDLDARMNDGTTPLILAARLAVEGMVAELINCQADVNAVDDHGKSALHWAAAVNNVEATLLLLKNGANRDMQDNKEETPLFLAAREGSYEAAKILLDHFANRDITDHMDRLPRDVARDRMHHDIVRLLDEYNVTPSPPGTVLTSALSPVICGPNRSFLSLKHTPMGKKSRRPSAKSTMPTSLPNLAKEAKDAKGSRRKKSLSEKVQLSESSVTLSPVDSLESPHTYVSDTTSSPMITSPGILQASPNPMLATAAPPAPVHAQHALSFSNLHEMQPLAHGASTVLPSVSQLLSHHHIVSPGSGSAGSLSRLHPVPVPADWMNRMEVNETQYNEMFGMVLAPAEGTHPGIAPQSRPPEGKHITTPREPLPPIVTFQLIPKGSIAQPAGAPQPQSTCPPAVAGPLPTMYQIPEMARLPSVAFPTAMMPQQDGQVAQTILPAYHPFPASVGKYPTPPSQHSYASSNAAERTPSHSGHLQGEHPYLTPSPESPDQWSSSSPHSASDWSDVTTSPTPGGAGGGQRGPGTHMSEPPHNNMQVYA
# Chain of Torsin-1A-interacting protein 2 (Homo sapiens) (Q8NFQ8 whole entry, looked up): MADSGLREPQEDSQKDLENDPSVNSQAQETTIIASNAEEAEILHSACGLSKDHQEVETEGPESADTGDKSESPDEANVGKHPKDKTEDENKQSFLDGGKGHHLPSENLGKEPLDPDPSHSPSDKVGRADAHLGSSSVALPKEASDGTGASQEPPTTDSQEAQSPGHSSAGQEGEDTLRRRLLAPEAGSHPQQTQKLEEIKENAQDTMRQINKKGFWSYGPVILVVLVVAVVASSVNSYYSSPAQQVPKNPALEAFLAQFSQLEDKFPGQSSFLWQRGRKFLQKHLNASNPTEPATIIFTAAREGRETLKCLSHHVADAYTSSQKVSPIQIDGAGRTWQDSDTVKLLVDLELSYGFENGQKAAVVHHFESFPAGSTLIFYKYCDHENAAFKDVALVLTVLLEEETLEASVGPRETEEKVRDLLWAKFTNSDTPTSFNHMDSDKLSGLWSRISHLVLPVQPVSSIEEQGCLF
SMILES,composite z-score [1],composite z-score [2],composite z-score [3],composite z-score [4],composite z-score [5],composite z-score [6],composite z-score [7],z-score [8],composite z-score [9],composite z-score [10],composite z-score [11],z-score [12],z-score [13],z-score [14],composite z-score [15],z-score [16],composite z-score [17],composite z-score [18],composite z-score [19],composite z-score [20]
O=C1O[C@H](c2ccccc2)[C@H](c2ccccc2)N2[C@H]1[C@@H](C(=O)N1CCCCCCC1)[C@]1(C(=O)Nc3ccccc31)[C@H]2c1ccc(O)cc1,4.2,2.71,1.1,1.61,1.83,2.55,1.37,0.168 (inactive),3.92,4.73,1.55,0.532 (inactive),0.556 (inactive),0.874 (inactive),4.82,0.248 (inactive),2.02,2.26,1.01,1.5
CC(C)C[C@@H]1NC(=O)[C@@]23C(=O)N[C@@H](Cc4ccccc4)C2[C@H](C)[C@@]2(C)O[C@H]2C3/C=C/C/C=C\CNC(=O)[C@@H]2CCCN2C1=O (stereo not given in full),-0.566,0.0462,-0.106,-0.0448,-0.385,-0.492,-0.378,2.09 (inactive),0.0833,-0.0994,-0.653,0.0289 (inactive),-0.151 (inactive),-0.453 (inactive),0.0315,-0.762 (inactive),-0.223,0.326,-0.46,-0.121
O=C1NC(=O)C2C1C=CC(C(O)CCc1ccccc1)N2Nc1ccccn1 (stereo not given),0.313,0.478,-0.0881,0.0386,1.07,1.19,0.83,-0.338 (inactive),0.172,-0.407,0.509,-0.974 (inactive),1.51 (inactive),-0.312 (inactive),1.51,-0.581 (inactive),-0.0719,0.103,0.312,-0.0659
C=C(COC)C(=O)CC[C@H](OC(=O)c1ccccc1-c1ccccc1C(=O)O)c1ccc(CO)o1,-0.326,-0.192,-0.128,0.738,-0.532,0.844,1.33,-0.362 (inactive),-0.118,-0.0618,1.56,-1.91 (inactive),0.436 (inactive),0.526 (inactive),1.37,0.229 (inactive),-0.216,0.757,0.391,-0.17
CC(C)(C)OC(=O)CC[C@@]1(C(=O)N2CCCCC2)N=C(c2ccc(OCCCO)cc2)O[C@@H]1c1ccccc1CN=[N+]=[N-],0.165,0.159,0.103,0.355,1.65,1.98,1.22,-1.98 (inactive),1.63,0.0854,1.54,-0.492 (inactive),-0.689 (inactive),-0.0683 (inactive),3.66,0.308 (inactive),0.208,0.39,1.05,0.0026
CCCCC(CC)C(O)C1C=CC2C(=O)NC(=O)C2N1Nc1ccccn1 (stereo not given),-0.252,-0.14,-0.0005,0.207,1.41,1.38,0.879,1.54 (inactive),0.245,0.204,1.34,0.601 (inactive),0.764 (inactive),0.722 (inactive),2.74,-0.828 (inactive),-0.11,0.0732,1.1,-0.119
CC1(C)[C@@H]2CC(C(O)C3C=CC4C(=O)N(c5ccccc5)C(=O)C4N3Nc3ccccc3F)=C[C@@H]1C2 (stereo not given in full),-0.168,0.159,-0.0092,1.03,1.54,1.28,1.14,-3.65 (inactive),0.955,-0.228,1.53,-0.601 (inactive),0.5 (inactive),-0.382 (inactive),3.19,-0.117 (inactive),0.155,0.791,1.06,0.0066
COCCCNC(=O)[C@@]1(Cc2ccccc2I)c2ccccc2C(=O)N(Cc2ccccc2Cl)[C@H]1c1ccc(CO)cc1,-0.196,0.229,-0.0686,0.293,0.153,1.3,1.13,-1.21 (inactive),-0.211,-0.156,0.34,-2.1 (inactive),-0.477 (inactive),-0.905 (inactive),2.37,-0.162 (inactive),0.0842,0.323,0.344,-0.0429
COc1ccc(C#Cc2ccc3c(c2)[C@]2(C(=O)N3)[C@H](C(N)=O)[C@H]3C(=O)O[C@H](c4ccccc4)[C@H](c4ccccc4)N3[C@@H]2c2ccc(O)cc2)cc1,-0.302,1.1,-0.0183,0.665,0.477,1.57,1.38,-0.891 (inactive),0.722,-0.0581,1.56,1.47 (inactive),0.107 (inactive),2.28 (inactive),2.94,-0.103 (inactive),-0.0258,0.176,0.664,0.391
COCCCNC(=O)[C@@]1(Cc2ccccc2N=[N+]=[N-])N=C(c2ccc(OCCCO)cc2)O[C@H]1c1ccccc1CN=[N+]=[N-],0.377,0.556,0.185,1.07,1.47,1.78,1.26,-0.344 (inactive),0.893,-0.192,1.56,-0.873 (inactive),0.553 (inactive),6.93 (inactive),3.49,1.04 (inactive),0.235,-0.0194,1.07,0.43
COC(=O)C(CC#Cc1ccc2c(c1)[C@]1(C(=O)N2)[C@H](C(=O)N2CCc3cc(OC)c(OC)cc3C2)[C@H]2C(=O)O[C@H](c3ccccc3)[C@H](c3ccccc3)N2[C@@H]1c1ccc(O)cc1)C(=O)OC,0.145,0.305,0.0276,0.734,1.32,1.69,1.35,1.77 (inactive),0.288,0.644,1.48,2.78 (inactive),0.355 (inactive),2.62 (inactive),2.83,2.04 (inactive),0.157,1.88,1.09,0.404
C=C(/C(=C/C[C@@H](OC(=O)c1ccncc1)c1ccccc1OCCO)c1cnc2ccccc2c1)C(C)C,-0.108,0.707,0.0401,1.14,1.5,1.23,1.2,-3.75 (inactive),-0.177,0.144,1.54,-24.2 (active),-20.3 (active),-4.07 (inactive),2.72,-0.0023 (inactive),0.0113,1.91,1.07,0.0381
CCOC(=O)C1=CC[C@@H](c2cccc(Br)c2)N(S(=O)(=O)c2ccc(C)cc2)[C@H]1c1ccc([N+](=O)[O-])cc1,-0.508,2.18,-0.0535,0.928,1.52,0.674,1.11,-1.74 (inactive),0.339,0.305,1.53,-0.412 (inactive),-5.06 (inactive),3.93 (inactive),2.96,-0.3 (inactive),-0.0615,0.496,1.15,0.254
COCCOC(=O)N1C(=O)[C@@]2(c3cc(C#CC4(O)CCCCCC4)ccc31)[C@H](C(=O)N1CCN(c3ncccn3)CC1)[C@H]1C(=O)O[C@H](c3ccccc3)[C@H](c3ccccc3)N1[C@@H]2c1ccc(O)cc1,-0.238,0.413,0.0228,0.806,0.372,0.438,1.22,-0.617 (inactive),-0.123,-0.0618,1.47,1.79 (inactive),-0.885 (inactive),2.83 (inactive),2.54,1.31 (inactive),-0.172,0.287,0.546,-0.158
C#CCOC(=O)N[C@H](C=CCCCC)c1ccccc1,0.209,0.108,0.0934,0.239,1.33,2.33,1.31,-0.237 (inactive),0.129,0.382,-0.893,0.126 (inactive),-0.091 (inactive),0.0673 (inactive),2.96,0.392 (inactive),0.148,-0.373,-0.404,0.0082
C=C(C(=O)CC[C@H](OC(=O)c1cccnc1)c1ccc(OCCO)cc1)C(C)C,-0.241,1.43,0.0612,0.404,0.539,0.19,1.2,1.14 (inactive),0.995,0.0881,1.55,0.366 (inactive),-1.54 (inactive),0.905 (inactive),1.76,-0.388 (inactive),-0.0961,0.986,0.717,-0.0362
CN(C)C(=O)[C@@]1(CCC(=O)OC(C)(C)C)N=C(c2ccc(OCCCO)cc2)O[C@H]1c1ccccc1N=[N+]=[N-],0.294,1.45,0.0168,0.739,1.2,1.96,1.52,0.768 (inactive),1.79,0.245,1.54,0.82 (inactive),0.217 (inactive),0.701 (inactive),3.82,-0.0123 (inactive),0.126,1.09,1.09,0.101
COC(=O)c1ccc(OC)c(/C=C\CC(CCc2ccccc2)OC(=O)c2ccncc2)c1 (stereo not given),0.233,0.767,-0.22,-0.293,-0.714,-0.0697,0.0883,-2.63 (inactive),-0.432,-0.146,-0.0105,-0.272 (inactive),-1.34 (inactive),3.39 (inactive),0.673,0.162 (inactive),0.0224,1.88,-0.169,-0.195
CN1C(=O)C2C=CC(C(O)C3CCCCC3)N(N(c3ccccc3)c3ccccc3)C2C1=O (stereo not given),1.61,-0.277,0.182,-0.122,-0.112,1.12,0.659,-0.158 (inactive),0.236,-0.183,0.102,0.345 (inactive),1.25 (inactive),0.4 (inactive),2.5,-0.989 (inactive),0.368,-0.539,-0.396,0.114
O=C1c2ccccc2[C@](Cc2ccccc2I)(C(=O)NC2CC2)[C@H](c2ccc(CO)cc2)N1Cc1ccccc1Cl,0.558,0.478,0.221,0.487,1.23,1.36,1.27,-2.71 (inactive),0.496,-0.105,1.36,0.07 (inactive),0.376 (inactive),1.57 (inactive),1.91,-1.02 (inactive),0.349,1.53,0.856,0.178
